Results from PubChem BioAssay (NCI).
About 83,000 compounds went through this panel and 20% of them were active in at least one assay; those are over-represented in the sample as a whole.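 In brief: 96-well plates, 48 h treatment, single concentration, percent growth endpoint.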 The source made the active and inactive calls. How the source made its calls: active means growth percent below 10; inactive means the rest.

How the values were obtained:
Experiment in all cases: NCI-60 one-dose screen, 48 h (100 = growth as untreated, 0 = no growth, -100 = all killed)
Conditions in all cases: 10 µM unless noted
[1] = test system: T-47D breast
[2] = test system: BT-549 breast
[3] = test system: SW-620 colon
[4] = test system: MCF7 breast
[5] = test system: HCT-116 colon
[6] = test system: HCC-2998 colon
[7] = test system: KM12 colon
[8] = test system: MDA-MB-435 melanoma

Measured: growth

O=C(CO[N+](=O)[O-])Nc1ccc(C(=O)/C=C/c2ccc3c(c2)OCO3)cc1
inactive: [1] 83% | [2] 87.6% | [3] 47.8% | [4] 26.2% | [6] 69.2% | [7] 35.9%
active: [5] -5.9%

CC1=C(NCCN2CCCC2)C(=O)c2c(OCc3ccc(F)c(Cl)c3)cccc2C1=O
inactive: [1] 62.7% | [8] 40% | [3] 78.8% | [4] 41.3% | [5] 31.6% | [6] 80.7% | [7] 79.7%

COc1ccc(CN(c2ccc(C)cc2)C2OC(=O)c3ccccc32)cc1OC (centres undefined)
inactive: [1] 95.2% | [2] 106% | [3] 99.2% | [4] 92.5% | [5] 105% | [6] 102% | [7] 102%

COc1ccc2nc3cc(Cl)ccc3c(N3CCN(c4nccc(Nc5ccc(Cl)cc5)n4)CC3)c2c1
inactive: [1] 32.2% | [8] 78.7% | [3] 73.7% | [4] 41.6% | [5] 12% | [6] 92.3% | [7] 62.3%

COc1ccc(C(=O)COc2ccc(/C=C3\Oc4ccc(Cl)cc4C3=O)cc2)cc1
inactive: [1] 78.2% | [2] 98.1% | [4] 47.1% | [5] 23.6% | [6] 111% | [7] 98.8%

CC/C(=C(\c1ccccc1)c1ccc(OCCNC)cc1)c1ccccc1
active: [2] -91.2% | [8] -93.8% | [3] -57.6% | [4] -95.8% | [5] -96% | [6] -99.7% | [7] -77.7%

C#Cc1nc(Nc2cc(C)[nH]n2)c2ccccc2n1
active: [1] -36.8% | [2] -34.9% | [3] -25.6% | [4] -25.8% | [5] -12.7% | [6] -91% | [7] -73.1%

CCOc1ccc(Nc2nc(-c3c(C)nc4ncccn34)cs2)cc1
active: [8] -41% | [5] 2.95% | [7] 6.58%
inactive: [2] 20.6% | [3] 24.6% | [4] 15% | [6] 23.4%

CCCCCCCCCCCCCCCC(=O)OCC1OC(n2cnc3c(=S)nc(N)[nH]c32)C(OC(=O)CCCCCCCCCCCCCCC)C1OC(=O)CCCCCCCCCCCCCCC (centres undefined)
inactive: [1] 41.3% | [2] 53% | [4] 35% | [5] 32.6% | [6] 53.6% | [7] 71%

CCN(CC)CC(C)(C)C(=O)/C=C/c1ccccc1
active: [4] 5.47%
inactive: [2] 46% | [8] 40% | [3] 35.4% | [5] 12.8% | [6] 79.3% | [7] 53.9%

O=C(Nc1cccc2[nH]c(C(F)(F)F)nc12)c1ccc(Br)cc1F
inactive: [2] 19.4% | [8] 26.9% | [3] 41.6% | [4] 27.1% | [5] 22.7% | [6] 48.3% | [7] 27%

COc1ccccc1-c1ccc2c(N)c(C(=O)c3ccc4c(c3)OCO4)sc2n1
inactive: [2] 71.4% | [3] 42.2% | [4] 36.3% | [5] 42.4% | [6] 71.4% | [7] 53.8%
active: [8] 2.68%

CCCCCCCCCCCCCCCCCCSC1=CC(=O)C(OC)=C(OC)C1=O
inactive: [1] 87.9% | [2] 111% | [3] 81.5% | [4] 96.8% | [5] 97.9% | [7] 94.4%

CC1=C(NCCN2CCCC2)C(=O)c2c(OCc3ccc(C(F)(F)F)cc3)cccc2C1=O
inactive: [1] 73.6% | [8] 70.9% | [3] 83.5% | [4] 59.9% | [5] 33.9% | [6] 107% | [7] 85%

C[C@@H]1CCC2=C(CCC[C@]2(C)C(=O)O)[C@@]1(C)CCc1ccoc1
inactive: [1] 94.9% | [2] 117% | [3] 98.8% | [4] 96.7% | [5] 96% | [6] 87.6% | [7] 97.7%

O=C(CN1CCN(c2cc3c(cc2F)c(=O)c(C(=O)O)cn3C2CC2)CC1)Nc1cc(=O)[nH]c(=O)[nH]1
inactive: [1] 103% | [2] 83.3% | [3] 95.4% | [4] 101% | [5] 91.2% | [6] 98.1% | [7] 108%

COc1ccc(-c2cnoc2-c2cc(OC)c3c(c2)OCCO3)cc1
active: [2] 3.85% | [8] -27.9% | [5] -12.3% | [6] 8.32% | [7] 3.62%
inactive: [3] 19.5% | [4] 12.4%

O=S(=O)(NCCCNc1cc(-c2cn(-c3ccccc3)nc2-c2ccccc2)ccn1)c1ccc(C(F)(F)F)cc1
inactive: [1] 38.7% | [2] 71.2% | [3] 71.1% | [4] 39.2% | [5] 43.2% | [6] 64.1% | [7] 40.5%

Cc1cc(OCc2ccc(C(F)(F)F)cc2)c2c(c1)C(=O)C=C(NCCN1CCCC1)C2=O
active: [8] -23.5%
inactive: [1] 42.8% | [3] 74.7% | [4] 31% | [5] 19.6% | [6] 15.2% | [7] 79.1%

CN1Cc2c(cc(CN3CCCCC3)n2C)C(c2ccc(Br)cc2)C1 (centres undefined)
inactive: [2] 83.1% | [8] 65.5% | [4] 71.8% | [5] 61.8% | [6] 84.2% | [7] 94.5%

CCCCN(CCCC)CCC(C)(O)c1cc2ccccc2c2ccccc12 (centres undefined)
inactive: [1] 109% | [2] 121% | [4] 96.5% | [5] 65.6% | [6] 80.3% | [7] 83.8%

COc1ccc(/C=c2/c(=O)[nH]c3nc4sc(C)c(C)c4c(=O)n23)cc1
inactive: [1] 92.7% | [2] 85.1% | [3] 107% | [4] 93.6% | [5] 93.1% | [6] 113% | [7] 99.2%

CCOC(=O)C12CCCC1=CC(=O)CC2 (centres undefined)
inactive: [2] 110% | [8] 112% | [3] 109% | [4] 101% | [5] 105% | [6] 105% | [7] 106%

CCCCCCCCCC(=O)Oc1ccc(/C(=C(/C)Cc2cccc(OC)c2)c2ccc(OCCN(C)C)cc2)cc1
inactive: [1] 69.4% | [2] 108% | [4] 58.2% | [5] 102% | [6] 100% | [7] 104%

COc1ccc2nc3cc(Cl)ccc3c(N3CCN(c4nccc(Nc5ccccc5)n4)CC3)c2c1
inactive: [1] 23.3% | [8] 62% | [3] 59.7% | [4] 24.3% | [5] 16.3% | [6] 87.6% | [7] 63.1%

O=C1C[C@H](N2C(=O)c3ccccc3S2(=O)=O)C2CO[C@@H]1O2
inactive: [1] 54.1% | [8] 95.7% | [3] 56.1% | [4] 23.1% | [5] 42.7% | [6] 99.3% | [7] 102%

C=CCSc1nnc(-c2ccc(C(C)(C)C)cc2)n1-c1cccc(C(F)(F)F)c1
inactive: [2] 19.3% | [8] 52.5% | [3] 46.2% | [4] 12.1% | [5] 13.3% | [6] 51.1% | [7] 27.1%

COc1ccc(C(=O)c2sc3nc4c(c(C(F)(F)F)c3c2N)CN(C(C)=O)CC4)cc1OC
inactive: [2] 99.6% | [8] 99.7% | [3] 100% | [4] 83.4% | [5] 89.3% | [6] 94.9% | [7] 97.6%

CC(=O)N1CC(Nc2ccc(OC(F)(F)F)cc2)=CC1=O
inactive: [1] 26.2% | [3] 27.8% | [4] 11.8% | [5] 39.2% | [6] 60.2% | [7] 23.3%
active: [8] -27.2%

N#Cc1ccc(NC(=O)Nc2ccc(Cc3ccc(NC(=O)Nc4ccc(C#N)cc4)cc3)cc2)cc1
active: [8] 7.5% | [4] 6.82%
inactive: [2] 20.7% | [3] 34% | [5] 18.8% | [6] 40.1% | [7] 18.7%
